As a reminder, the AC50 is the midpoint of the concentration-response curve, whichever way the signal moves.

Read-out in test [1]: Plasminogen activator inhibitor-1 (PAI1), SERPINE1 (gene 5054)
The test can be described thus: BSK_KF3CT_PAI1: BioMAP Diversity Plus: KF3CT Assay for Plasminogen activator inhibitor-1 (PAI1) Biomarker Activity (AID 2284252). Particulars: primary human keratinocytes with fibroblasts. Put shortly:
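Keratinocyte + dermal fibroblast co-culture (human primary); 24 h post-dose; PAI-1 by ELISA; gain-of-signal fit vs DMSO control.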

Read-out in test [2]: Monocyte Chemoattractant Protein-1 (MCP1), CCL2 (gene 6347)
As to the kind of experiment: BSK_IMphg_MCP1: BioMAP Diversity Plus: IMphg Assay for Monocyte Chemoattractant Protein-1 (MCP1) Biomarker Activity (AID 2284253). The settings on record: primary human endothelial cells with macrophages. A digest of the protocol:
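ELISA readout of MCP-1 at 24 hours in IMphg co-cultures of venular endothelial cells and macrophages, normalised to DMSO; parallel cultures stained with sulforhodamine B for overt cytotoxicity.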

Read-out in test [3]: Interleukin-8 (IL8), CXCL8 (gene 3576)
As to the kind of experiment: BSK_KF3CT_IL8: BioMAP Diversity Plus: KF3CT Assay for Interleukin-8 (IL8) Biomarker Activity (AID 2284254). Particulars: primary human keratinocytes with fibroblasts. A digest of the protocol: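 Human keratinocyte/foreskin fibroblast co-culture dosed 24 h; IL-8 measured by ELISA relative to DMSO. Parallel cultures stained with SRB for total protein to flag cytotoxicity.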

Read-out in test [4]: Plasminogen activator inhibitor-1 (PAI1), SERPINE1 (gene 5054)
The test can be described thus: BSK_MyoF_PAI1: BioMAP Diversity Plus: MyoF Assay for Plasminogen activator inhibitor-1 (PAI1) Biomarker Activity (AID 2284256). The settings on record: primary human lung fibroblasts. A digest of the protocol: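 Primary human lung fibroblasts treated with chemical for 24 h; PAI-1 levels quantified by ELISA relative to DMSO. Cytotoxicity was assessed in parallel cultures by SRB total-protein staining (0.1% SRB after 10% TCA fixation, 560 nm).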

Read-out in the next test: CD69, CD69 (gene 969)
As to the kind of experiment: BSK_IMphg_CD69: BioMAP Diversity Plus: IMphg Assay for CD69 Biomarker Activity (AID 2284257). Particulars: primary human endothelial cells with macrophages. A digest of the protocol:
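Readout is ELISA for CD69 in primary human venular endothelial cell/macrophage co-culture, taken at 24 h post-dosing. SRB staining of parallel cultures gauged overt cytotoxicity; signal increase versus DMSO defined activity.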

Read-out in test [5]: Eotaxin 3, CCL26 (gene 10344)
As to the kind of experiment: BSK_BF4T_Eotaxin3: BioMAP Diversity Plus: BF4T Assay for Eotaxin 3 Biomarker Activity (AID 2284258). Particulars: primary human bronchial epithelial cells with fibroblasts. A digest of the protocol:
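ELISA measurement of Eotaxin-3 after 24 h chemical exposure in a bronchial epithelial/dermal fibroblast co-culture, with DMSO as baseline. Parallel SRB staining (0.1% SRB after 10% TCA fixation, 560 nm) flagged overt cytotoxicity.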

Read-out in test [6]: Monocyte Chemoattractant Protein-1 (MCP1), CCL2 (gene 6347)
The test can be described thus: BSK_BF4T_MCP1: BioMAP Diversity Plus: BF4T Assay for Monocyte Chemoattractant Protein-1 (MCP1) Biomarker Activity (AID 2284259). The settings on record: primary human bronchial epithelial cells with fibroblasts. A digest of the protocol: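 MCP-1 ELISA readout taken 24 h after dosing in the BF4T system (bronchial epithelial cells plus dermal fibroblasts). Parallel SRB total-protein staining flagged cytotoxicity; DMSO served as baseline, positive fitting direction.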

Read-out in test [7]: Interleukin-8 (IL8), CXCL8 (gene 3576)
The test can be described thus: BSK_MyoF_IL8: BioMAP Diversity Plus: MyoF Assay for Interleukin-8 (IL8) Biomarker Activity (AID 2284261). Particulars: primary human lung fibroblasts. Put shortly: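 Human lung fibroblast (MyoF system) cultures dosed for 24 h, then IL-8 measured by ELISA. Response taken relative to DMSO; parallel SRB total-protein staining for cytotoxicity.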

Read-out in the next test: CD90, THY1 (gene 7070)
The test can be described thus: BSK_BF4T_CD90: BioMAP Diversity Plus: BF4T Assay for CD90 Biomarker Activity (AID 2284262). The settings on record: primary human bronchial epithelial cells with fibroblasts. A digest of the protocol: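 CD90 levels by ELISA after 24 h treatment of human bronchial epithelial cell/dermal fibroblast cultures, analysed versus DMSO. Overt cytotoxicity checked in parallel cultures by sulforhodamine B staining.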

Read-out in test [8]: Interleukin-8 (IL8), CXCL8 (gene 3576)
As to the kind of experiment: BSK_BF4T_IL8: BioMAP Diversity Plus: BF4T Assay for Interleukin-8 (IL8) Biomarker Activity (AID 2284263). The settings on record: primary human bronchial epithelial cells with fibroblasts. Put shortly:
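Human bronchial epithelial cells with dermal fibroblasts co-culture; IL-8 measured by ELISA 24 hours after dosing, fitted vs DMSO. Cytotoxicity tracked in parallel cultures by SRB total-protein staining.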

Read-out in test [9]: Interleukin-1 alpha (IL1a), IL1A (gene 3552)
As to the kind of experiment: BSK_BF4T_IL1a: BioMAP Diversity Plus: BF4T Assay for Interleukin-1 alpha (IL1a) Biomarker Activity (AID 2284264). Particulars: primary human bronchial epithelial cells with fibroblasts. A digest of the protocol:
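ELISA read-out of IL-1α from bronchial epithelial cell/dermal fibroblast co-cultures 24 h after compound addition. Increases scored against DMSO negative control. Cytotoxicity monitored by sulforhodamine B staining of parallel cultures.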

Read-out in the next test: Decorin, DCN (gene 1634)
As to the kind of experiment: BSK_MyoF_Decorin: BioMAP Diversity Plus: MyoF Assay for Decorin Biomarker Activity (AID 2284265). Particulars: primary human lung fibroblasts. Put shortly:
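Human lung fibroblast cultures were dosed for 24 h, and decorin was then measured by ELISA. Parallel cultures were stained with sulforhodamine B for total protein as a cytotoxicity check. Gain of signal was fitted relative to DMSO.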

The nature of test [10]: BSK_MyoF_SRB: Viability Assessment in the BioMAP Diversity Plus: MyoF Assay (AID 2284267).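 Note: total protein by SRB absorbance in parallel cultures as cytotoxicity measure.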 The settings on record: primary human lung fibroblasts. A digest of the protocol: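 Lung fibroblast cultures, 24 h post-dose; fix 10% TCA, stain 0.1% SRB, read 560 nm. Signal = total protein as cytotoxicity measure; fitted relative to DMSO negative control.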
Read-out in test [11]: Matrix Metallopeptidase 1 (MMP1), MMP1 (gene 4312)
The test can be described thus: BSK_MyoF_MMP1: BioMAP Diversity Plus: MyoF Assay for Matrix Metallopeptidase 1 (MMP1) Biomarker Activity (AID 2284268). Particulars: primary human lung fibroblasts. Put shortly: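 Human lung fibroblast primary cells; MMP1 measured by ELISA 24 h after dosing, fitted in the positive direction relative to DMSO. Parallel SRB staining (0.1%, after 10% TCA fixation, 560 nm) assesses overt cytotoxicity.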

Read-out in test [12]: TIMP metallopeptidase inhibitor 1 (TIMP1), TIMP1 (gene 7076)
The test can be described thus: BSK_MyoF_TIMP1: BioMAP Diversity Plus: MyoF Assay for TIMP metallopeptidase inhibitor 1 (TIMP1) Biomarker Activity (AID 2284269). The settings on record: primary human lung fibroblasts. Put shortly: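 Primary human lung fibroblasts, MyoF multiplex system; chemical exposure 24 h; TIMP-1 by ELISA; positive fitting direction vs DMSO control.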

Read-out in test [13]: Matrix Metallopeptidase 1 (MMP1), MMP1 (gene 4312)
The test can be described thus: BSK_BF4T_MMP1: BioMAP Diversity Plus: BF4T Assay for Matrix Metallopeptidase 1 (MMP1) Biomarker Activity (AID 2284270). Particulars: primary human bronchial epithelial cells with fibroblasts. A digest of the protocol:
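MMP-1 quantified by ELISA in primary human bronchial epithelial/dermal fibroblast co-cultures, 24 hours post-dosing, with DMSO as baseline; parallel sulforhodamine B staining (560 nm) tracks overt cytotoxicity.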

Read-out in test [14]: Matrix Metallopeptidase 3 (MMP3), MMP3 (gene 4314)
As to the kind of experiment: BSK_BF4T_MMP3: BioMAP Diversity Plus: BF4T Assay for Matrix Metallopeptidase 3 (MMP3) Biomarker Activity (AID 2284271). The settings on record: primary human bronchial epithelial cells with fibroblasts. A digest of the protocol:
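MMP-3 level read by ELISA after 24 h chemical exposure of bronchial epithelial cell/dermal fibroblast co-cultures, fitted upward relative to DMSO. Parallel cultures stained with 0.1% SRB after TCA fixation gauge overt cytotoxicity.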

Read-out in test [15]: Macrophage Inflammatory Protein-1 Alpha (MIP1a), CCL3 (gene 6348)
As to the kind of experiment: BSK_IMphg_MIP1a: BioMAP Diversity Plus: IMphg Assay for Macrophage Inflammatory Protein-1 Alpha (MIP1a) Biomarker Activity (AID 2284255). The settings on record: primary human endothelial cells with macrophages. A digest of the protocol: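 MIP-1a protein levels were quantified by ELISA after 24 h treatment of human endothelial cell–macrophage co-cultures, compared with DMSO. Parallel cultures were fixed with TCA and stained with 0.1% SRB to gauge overt cytotoxicity.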

Read-out in test [16]: Intercellular Adhesion Molecule 1 (ICAM1), ICAM1 (gene 3383)
As to the kind of experiment: BSK_BF4T_ICAM1: BioMAP Diversity Plus: BF4T Assay for Intercellular Adhesion Molecule 1 (ICAM1) Biomarker Activity (AID 2284260). Particulars: primary human bronchial epithelial cells with fibroblasts. A digest of the protocol: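 ICAM-1 levels measured by ELISA after 24 h chemical treatment of bronchial epithelial cell/dermal fibroblast co-cultures, read against DMSO baseline. Overt cytotoxicity checked in parallel cultures by sulforhodamine B staining.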

Read-out in a further test: KRT18 (gene 3875)
The test can be described thus: BSK_BF4T_Keratin818: BioMAP Diversity Plus: BF4T Assay for Keratin 818 Biomarker Activity (AID 2284266). Particulars: primary human bronchial epithelial cells with fibroblasts. Put shortly: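 Keratin 8/18 levels quantified by ELISA after 24 h chemical treatment of bronchial epithelial cell/dermal fibroblast co-cultures, fitted in positive direction relative to DMSO. Parallel SRB staining tracks overt cytotoxicity.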

Values joined by “and” are separate entries in the source; they are usually repeats but may differ in a detail not shown here. Equal entries are not always repeated. The source holds several records for some structures; these can differ, active in one and inactive in another. Active and inactive are the calls of the source. Rule for the calls: active = hit-call score of the fitted dose curve at least 0.9, where 1 is the maximum; inactive = score below 0.9.

On to `FC(F)(I)C(F)(F)C(F)(F)C(F)(F)C(F)(F)C(F)(F)I`, for which the AC50 was 6.91 µM (active) [middle of 5 runs] in test [1]; 39.8 µM (active) [middle of 5 runs] in test [2]; 6.35 µM (active) [middle of 5 runs] in test [3]; 6 µM (active) [middle of 5 runs] in [4]; 37.9 µM (active) [middle of 5 runs] with CD69, CD69 (gene 969); 8.19 µM (active) [middle of 5 runs] in test [5]. In addition, the AC50 in test [6] was 8.32 µM (active) [middle of 5 runs]; in [7] it was 15 µM (active) and 16.4 µM (active) and 15.6 µM (active); with CD90, THY1 (gene 7070) it was 6.21 µM (active); in [8], 14.9 µM (active) [middle of 5 runs]; in [9], 22.7 µM (active) [middle of 5 runs]; with Decorin, DCN (gene 1634), 7.74 µM (active) [middle of 5 runs]. Moreover, the half-maximal activity concentration (AC50) in test [10] was 7.31 µM (active) [middle of 5 runs]; in test [12] it was 7.01 µM (active) [middle of 5 runs]; in test [13], 23.4 µM (active) [middle of 5 runs]; in [14], 19.3 µM (active) [middle of 4 runs]. The outcome in [7] was “inactive”; with CD90, THY1 (gene 7070) it was “inactive”; in test [11], “inactive”; in test [14], “inactive”.

For `C[C@@H]1C[C@H]2[C@@H]3CCC4=CC(=O)C=C[C@]4(C)[C@@]3(F)[C@@H](O)C[C@]2(C)[C@@]1(O)C(=O)COP(=O)(O)O`, the outcome in test [1] was “inactive”; in [3] it was “inactive”; in test [4] it was “inactive”; with CD69, CD69 (gene 969), “inactive”; in test [5], “inactive”; in [6], “inactive”. For the same compound, the outcome was “inactive” in test [16]; “inactive” in [7]; “inactive” with CD90, THY1 (gene 7070); “inactive” in [8]; “inactive” in test [9]; “inactive” with Decorin, DCN (gene 1634). The result (in the test with KRT18 (gene 3875); in test [10]; in test [11]; in [12]; in [13]; in test [14]) was inactive. Moreover, the AC50 in test [2] is 1.04 µM (active) and 1.15 µM (active); in [15], 946 nM (active) and 574 nM (active); in test [5], 951 nM (active); in test [12], 562 nM (active).

On to `NCC(F)(F)C(F)(F)C(F)(F)C(F)(F)C(F)(F)C(F)(F)C(F)(F)F`, for which the outcome is “inactive” in [1]; “inactive” in [2]; “inactive” in test [3]; “inactive” in test [15]; “inactive” in test [4]; “inactive” with CD69, CD69 (gene 969). Besides, the outcome in test [5] was “inactive”; in test [6], “inactive”; in [16], “inactive”; in test [7], “inactive”; with CD90, THY1 (gene 7070), “inactive”; in test [8], “inactive”. Moreover, the outcome in test [9] is “inactive”; in the test with Decorin, DCN (gene 1634), “inactive”; with KRT18 (gene 3875), “inactive”; in test [10], “inactive”; in test [11], “inactive”; in [12], “inactive”. Besides, the outcome in test [13] and in test [14] was inactive. In addition, the AC50 in test [3] is 13.5 µM (active); in [6] it was 220 nM (active).

For the origin of these results see PubChem BioAssay (EPA / NIEHS).
